# Bioassay records (PubChem)
# Most compounds without a hit are left out; they make up all but 2.9% or so of the library.
# ClpP mod = qHTS Assay for Activators of ClpP. actives 1.9% (n = 340,000). ATP-dependent Clp protease proteolytic subunit (Bacillus subtilis (strain 168)), P80244. Potency, µM (doses to about 57.5 µM), without a hit: at the highest dose activity change, negative = active. purified B. subtilis ClpP, FRET peptide cleavage, 20 min; active = well fitted falling curve with a large enough effect; inconclusive = small, poorly fitted or top-dose-only effect; inactive = no such curve, though single readings can be large or run the other way; also: potency is read from the fitted curve at half-maximal effect; the source files actives as falling curves though it sought activators and does not explain the sign; nearly all actives have a fitted effect of over 65% in size
# Target sequence (P80244 whole entry, looked up): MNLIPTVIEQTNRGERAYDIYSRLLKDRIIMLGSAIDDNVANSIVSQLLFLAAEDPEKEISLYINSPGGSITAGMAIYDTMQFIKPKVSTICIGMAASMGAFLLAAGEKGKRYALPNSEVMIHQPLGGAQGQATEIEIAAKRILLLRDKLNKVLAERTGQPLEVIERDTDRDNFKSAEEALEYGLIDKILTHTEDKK
#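 Purified B. subtilis ClpP, 10 microg/mL final in Tris/HCl pH8 with KCl, BSA, glycerol and Tween-20, cleaved an Abz/nitrotyrosine-quenched decapeptide. Fluorescence (ex 320, em 430) was read at 0 and 20 min at room temperature. Delta was normalized to 5.8 microM ADEP and DMSO/no-enzyme controls.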
# GLP1R cytotox = cytotoxic in the GLP-1 receptor inverse agonist counter-screen; HEK293 cAMP-luciferase reporter cells, luminescence, 24 h; Potency, µM (doses to about 38.3 µM), without a hit: at the top dose activity change, negative = inhibition, actives largely listed as inhibitors; actives 0.13% (n = 410,000);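 also: loss of luciferase light is scored as toxicity; potency is read from the fitted curve at half-maximal effect; % is scaled to controls: 0 for no effect and ±100 for the full control effect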
#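 Quantitative HTS format, 1536 wells, 200 cells/uL seeded. Compounds: 23 nL, 24 h, 37 °C. Detection: luciferase reagent, luminescence at 12 min RT; decreased signal taken as cytotoxic.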
# LDHA inh = blocks human lactate dehydrogenase A. P00338. purified LDHA, NADH/diaphorase-resazurin fluorescence; hits give low values. activity change, % (values are at about 110 or 230 µM). actives 0.15% (n = 480,000); in the data active = activity change below about -30%; inconclusive = mostly about -25% to -30%;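 also: plate controls were DMSO wells for no effect and wells without enzyme for full effect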
#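 Resorufin fluorescence (ex540/em590), read at 0 and 20 min after diaphorase/resazurin addition, reports the NADH left after a 5 min room-temperature reaction of 2 nM human LDH5 with 0.06 mM NADH and 0.2 mM pyruvate.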
# GLP1R ag = GLP-1 receptor (human) agonism; P43220; HEK293 GLP-1R CRE-luciferase, luminescence, 4-6 h; cells express a hypersensitive GLP-1R form; actives 0.007% (n = 380,000); Potency, µM (top dose mostly 45.6 µM), for the others: at the highest dose activation, actives largely listed as activators; also: potency is read from the fitted curve at half-maximal effect; % of control where 0% means no effect
# Target sequence (P43220 whole entry, looked up): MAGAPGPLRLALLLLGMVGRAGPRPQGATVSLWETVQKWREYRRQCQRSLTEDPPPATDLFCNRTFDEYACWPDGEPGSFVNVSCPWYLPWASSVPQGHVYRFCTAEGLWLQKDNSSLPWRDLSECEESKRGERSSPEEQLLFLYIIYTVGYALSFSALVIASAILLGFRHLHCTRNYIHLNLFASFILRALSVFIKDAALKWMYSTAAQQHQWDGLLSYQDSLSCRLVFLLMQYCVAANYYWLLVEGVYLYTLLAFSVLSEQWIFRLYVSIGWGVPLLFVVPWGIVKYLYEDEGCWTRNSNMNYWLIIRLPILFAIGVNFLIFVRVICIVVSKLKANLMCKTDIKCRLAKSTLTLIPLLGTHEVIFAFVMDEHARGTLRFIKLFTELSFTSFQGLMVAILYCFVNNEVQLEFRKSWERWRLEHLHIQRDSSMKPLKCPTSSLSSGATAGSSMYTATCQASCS
# p53 reactivator = mutant p53 re-activation in reporter cells; H1299 p53-A138V BP100-luciferase reporter, luminescence, 24 h; Potency, µM (top dose mostly 92.2 µM), for the others: at the highest dose activity change, positive = activation, most hits filed as activators; actives 0.063% (n = 320,000); also: potency is read from the fitted curve at half-maximal effect; % of control where 0% means no effect; nearly all actives have a fitted effect of over 45% in size
#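 H1299 (p53-null), stable ts p53-A138V + BP100-Luc; 1000 cells/well, Opti-MEM/10% FBS; cpd 4 pt, 1:5; 24 h, 37 deg C, 5% CO2; detection reagent 10 min RT; luminescence.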
# GLP-1R inv ag = GLP-1 receptor (human) inverse agonism | HEK293 GLP-1R CRE-luciferase, luminescence, 24 h; GLP-1R form is constitutively active | Potency, µM (titrated, usually from 38.3 µM), inactives show top-dose activity change, negative = inhibition, usual class: inhibitors | actives 1.6% (n = 410,000) | AID 624417; also: potency is read from the fitted curve at half-maximal effect; % is scaled to controls: 0 for no effect and ±100 for the full control effect; nearly all actives have a fitted effect of over 55% in size
#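 Cells are plated, allowed 12 hours at 37 deg C, then treated with compounds for 24 hr before luciferase detection reagent is added and luminescence is read after 12 min at room temperature. The HEK293 line carries constitutively active GLP-1R with a cAMP-responsive reporter.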
# An asterisk follows results filed as active; ? = inconclusive; nt = no result shown. Unless noted, calls follow the shape of the dose curve; as a rule, active = well fitted curve in the direction sought with a large enough effect; inconclusive = small, poorly fitted or top-dose-only effect, or another doubt; inactive = no such curve, though single readings can be large; an effect the other way counts as inactive or inconclusive.
SMILES,ClpP mod,GLP1R cytotox,LDHA inh,GLP1R ag,p53 reactivator,GLP-1R inv ag
O=C(CSc1n[nH]c(-c2ccc(S(=O)(=O)N3CCCCC3)cc2)n1)Nc1nccs1,28µM*,-4%,-5,4%,12%,-14%
O=C(CN1CCCC1)Nc1ccc(Oc2ccc(NC(=O)CN3CCCC3)cc2)cc1,1%,?,1,6%,2%,1.8µM*
CC(C)(C)c1nc(Sc2ccc([N+](=O)[O-])cn2)n[nH]1,2%,-2%,2,-6%,14%,3%
C=CCN1C(=O)[C@]2(c3ccccc31)C1CCCC=C1C(C#N)=C(N)C2(C#N)C#N (some centres undefined),0%,2%,3,-11%,3%,-6%
Nn1c(Cc2cccc3ccccc23)nnc1SCC(=O)NCC1CCCO1 (centres undefined),-3%,2%,-5,0%,2%,-12%
Cc1ccc(S(=O)(=O)N2CC(C)N(C(=O)N3CCOCC3)C2C)cc1 (centres undefined),-1%,4%,0,0%,4%,-8%
CC(C)(C)CC(C)(C)Nc1c(-c2ccc(O)cc2)nc2cnccn12,22µM*,3%,5,6%,nt,-1%
COc1cc(NC(=O)C2CC(c3cccc(OC)c3OC)=NO2)cc(OC)c1OC (centres undefined),1%,-3%,2,1%,-19%,2%
C=C(C)COc1ccc(-c2[nH]ncc2-c2ccc(OC)cc2)c(O)c1,-18%,-15%,-3,1%,-10%,11µM*
O=c1nc2n(CCO)c3ccccc3cc-2c(=O)[nH]1,32µM*,97%,-2,0%,nt,30%
COc1ccc(CNCc2c(O)c(Cl)cc3c(C)c(C)c(=O)oc23)c(OC)c1,-1%,273%,-2,-1%,1%,11%
O=C1CC(c2cccc(Cl)c2)Cc2nc3nc(C(F)(F)F)nn3cc21 (centres undefined),nt,nt,-7,nt,nt,nt
COc1ccc2nc(SCCOC(=O)Nc3ccc(Cl)cc3)nc(C)c2c1,28µM*,8%,-4,2%,-14%,?
COCCn1c(=S)[nH]c2cc(C(=O)NC3CCCCCC3)ccc2c1=O,-2%,-9%,-7,8%,nt,9%
O=C(OCc1ccccc1)N(CCCCN(CCCNCc1ccccc1)C(=O)OCc1ccccc1)CCCNCc1ccccc1,2%,?,5,-5%,nt,2.8µM*
CCCCn1c(N)c(N(CCC(C)C)C(=O)C2CC(=O)N(c3ccc4c(c3)OCCO4)C2)c(=O)[nH]c1=O (centres undefined),nt,0%,0,1%,6%,-1%
CC(C)c1c(C(=O)N/N=C/c2cccc3ccccc23)nnn1-c1nonc1N,-6%,-20%,-4,-2%,0%,6.3µM*
COc1ccccc1C(=O)NC(=O)COC(=O)Cn1[nH]c(=O)c2ccccc2c1=O,-15%,-8%,-9,-11%,5%,10%
COCCn1cc(C(=O)N2CCN(C)CC2)c2c3ccccc3n(C)c2c1=O,11µM*,1%,-1,-7%,-8%,3%
CCN(Cc1ccccc1)CC(O)COC(c1ccc(OC)cc1)c1ccc(OC)cc1 (centres undefined),nt,?,2,13%,-4%,10µM*
Cc1ccccc1C(=O)OCC(=O)Nc1cccc(S(=O)(=O)N2CCCCC2)c1,-2%,-11%,-1,6%,nt,?
COc1ccc(NC(=O)C2c3ccccc3Oc3ccccc32)cc1F,nt,nt,-2,nt,nt,nt
CC(Oc1ccc(-c2ccccc2)cc1)C(=O)N1CCOCC1 (centres undefined),25µM*,26%,-4,-3%,12%,10%
CCN(CC)S(=O)(=O)c1cccc(NC(=O)CCNC(=O)c2ccc([N+](=O)[O-])cc2)c1,-4%,2%,2,0%,-6%,-10%
O=C(NCCc1ccccc1)C1CCN(c2nc3ccccc3nc2C(F)(F)F)CC1,-4%,-4%,-8,nt,nt,12%
SMILES,ClpP mod,GLP1R cytotox,LDHA inh,GLP1R ag,p53 reactivator,GLP-1R inv ag
COc1ccc(C2C(C#N)C(C#N)N3CCCN23)cc1 (centres undefined),32µM*,14%,-4,4%,-1%,-6%
O=[N+]([O-])c1ccc(/C=N/N=C/c2ccc([N+](=O)[O-])o2)o1,-2%,10µM*,13,14%,-18%,?
Cc1ccc(-c2cc(-c3ccccc3)nc(Cl)n2)cc1,28µM*,20%,-6,1%,15%,61%
Cc1nn2c3ccccc3n(CCN3CCCCC3)c2nc1=O,?,8%,-3,-2%,5%,13%
Cc1onc(-c2ccccc2Cl)c1C(=O)Oc1cccc2cccnc12,nt,?,6,7%,0%,13µM*
CC1=C(C(=O)OC(C)C)C(c2cccnc2)C2=C(CC(C)(C)CC2=O)N1 (centres undefined),28µM*,-4%,-1,-6%,-13%,-8%
COc1ccc2[nH]cc(CCNC(=S)NCCc3ccccc3)c2c1,0%,?,-2,12%,-2%,8.9µM*
Cc1ccc2nc(SCC(=O)OCc3ccccc3)nc(=O)n2c1,28µM*,-26%,4,4%,-1%,6%
CCCCC(CC(O)COCC(C)C)C(=O)NNC(=S)Nc1ccccc1 (centres undefined),1%,4%,-1,-5%,5%,16%
CC(C)(C)C1CCc2c(sc(NC(=O)c3cccs3)c2C(=O)N2CCCCC2)C1 (centres undefined),?,0%,-2,-15%,8%,3.5µM*
O=c1oc2ccccc2cc1S(=O)(=O)c1ccc(Cl)c(Cl)c1,nt,nt,-17,nt,nt,nt
C=CCc1cccc(CNc2cnc3ccccc3c2)c1O,4%,4%,4,13%,6%,-35%
O=C(N/N=C/c1ccc(Br)s1)c1ccco1,nt,-19%,0,11%,11%,5%
COc1ccc([N+](=O)[O-])cc1NC(=O)/C=C/C(=O)O,-10%,-1%,-3,-1%,5%,0%
COc1ccc(CNC(=O)c2ccc(Cl)c(S(=O)(=O)N3CCCCCC3)c2)cc1,-1%,0%,-19,6%,nt,10µM*
CON(C)C(=O)c1ccccc1N(C)C(=O)OC(C)(C)C,-3%,-12%,-15,11%,-2%,3%
CCOC(=O)c1cc(C#N)c(Oc2ccccc2)nc1-c1ccccc1,-7%,-6%,-2,-3%,1%,?
CCC(C)NC(=O)CSc1nnc(-c2cc(-c3ccc(C)cc3)nc3ccccc23)n1N (centres undefined),?,-10%,-2,4%,1%,?
